High-throughput results as filed in PubChem BioAssay.
Compounds with a hit are over-represented: about 8% of the library has one in this group of screens.
Lassa entry – blocks Lassa virus binding or cell entry; Lassa virus pseudotyped entry inhibition, cell-based qHTS; Potency, µM (highest dose often 49.2 µM), without a hit: top-dose activity change, negative = inhibition, most hits filed as inhibitors; 18,000 tested, 4.1% active; AID 720533
MARV entry inh – inhibitors of Marburg virus binding or entry into cells; 18,000 tested, 6.5% active; Potency, µM (top dose mostly 49.2 µM), inactives show at the highest dose activity change, negative = inhibition, actives largely listed as inhibitors; Marburg virus pseudotype entry/binding inhibition, cell-based; AID 720532
Numbers without * were called inactive; ! = not active in a repeat; [ ] = another dose, or the depositor's remark. Calls come from the whole dose curve; tested in HEK293 cells. % is set by controls: 0 for no effect and ±100 for the full control effect; potency is the fitted concentration of half-maximal effect.

`O=S1(=O)[C@H]2C[C@H]3O[C@]2(CN1Cc1ccc(C(F)(F)F)cc1)[C@@H]1O[C@@H]13` gave Lassa entry 52% and MARV entry inh 4%.
Screening COc1ccc(C[C@H]2NC[C@H](O)[C@H]2OC(C)=O)cc1 returned Lassa entry 3.5e-05µM* and MARV entry inh inconclusive.
For CCCCCc1cc(O)c2c(c1)OC(C)(C)[C@@H]1CCC(C)=C[C@@H]21 the results were Lassa entry 35µM* and MARV entry inh -23%.
Screening COc1cc(C2c3cc4c(cc3C(OC3OC5COC(C)O[C@@H]5C(O)C3O)C3COC(=O)C23)OCO4)cc(OC)c1O (stereo partly specified) returned Lassa entry inconclusive and MARV entry inh 1.1µM*.
`O=c1oc2ccccc2c2c1[C@H]1O[C@](c3ccsc3)(Cc3c1ccc1ccccc31)O2` gave Lassa entry 10%[8.59 µM] and MARV entry inh 5%[8.59 µM].
Screening COc1c(C=O)c(O)cc2c1C(=O)c1ccccc1C2=O returned Lassa entry -5% and MARV entry inh 8%.
CCN1C(N(C)CCc2ccc(Br)cc2)=NC(c2ccccc2)C(C(=O)OC)=C1C (stereo unspecified) was read as Lassa entry 0%[8.59 µM] and MARV entry inh inconclusive.
Nc1ncn([C@H]2O[C@@H](CO)[C@@H](O)[C@@H]2O)c(=O)n1 was read as Lassa entry 2µM* and MARV entry inh 3.2µM*.
Screening CN1C2CCC1CC(OC(c1ccccc1)c1ccc(Cl)cc1)C2 (stereo unspecified) returned Lassa entry 11µM* and MARV entry inh 4µM*.
Screening CCc1cc2c(nc1CC)CCN(CCC(C)=NO[C@H](C)c1cn([C@H](CO)Cc3ccccc3)nn1)C2 returned Lassa entry 2%[8.59 µM] and MARV entry inh inconclusive.
For Cc1ncc2c(c1CNC(=O)c1ccccc1F)CCN(C(=O)c1ccc3c(c1)OCCO3)C2 the results were Lassa entry inconclusive and MARV entry inh 5%.
Screening CC(=Nc1ccc(S(N)(=O)=O)cc1)c1c(O)[nH]c2ccccc12 returned Lassa entry 95% and MARV entry inh 91%.
COC(=O)CC=C[C@H](C)[C@@H](NC(=O)C(F)(F)F)c1ccccc1Br was read as Lassa entry -1%[8.59 µM] and MARV entry inh -21%[8.59 µM].
For COc1cccc2c1C(=O)c1c(O)c3c(c(O)c1C2=O)C[C@@](O)(C(=O)CO)C[C@@H]3O[C@H]1C[C@H](N)[C@H](O)[C@H](C)O1 the results were Lassa entry 20µM*! and MARV entry inh 0.28µM*!.
`C=COCCN1C=C(C(=O)OCC)C(c2ccccc2)NC1=O` (stereo unspecified) gave Lassa entry 18%[8.59 µM] and MARV entry inh 10%[8.59 µM].
For COCC1=C2c3ccccc3[C@H](C[N+](=O)[O-])C(C(=O)OC)(C(=O)OC)C[C@@H]2n2c(=O)n(-c3ccccc3)c(=O)n2C1 the results were Lassa entry 7.1µM*! and MARV entry inh -15%.
Screening CN1C[C@H](CNC(=O)OCc2ccccc2)C[C@@H]2c3cccc4c3c(cn4C)C[C@H]21 returned Lassa entry inconclusive and MARV entry inh 14µM*!.
For CC(=O)OC[C@H]1O[C@@H](ON=C2C[C@@H](O)[C@@H](O)[C@@H]3[C@H]4C(=O)N(C5CCCCC5)C(=O)[C@@H]4CC[C@@H]23)[C@H](OC(C)=O)[C@@H](OC(C)=O)[C@H]1OC(C)=O the results were Lassa entry -1%[8.59 µM] and MARV entry inh -25%[8.59 µM].
`COc1ccc(CN2CCOc3ccc(CN4CCN(CCO)CC4)cc3C2)c2ccccc12` gave Lassa entry inconclusive and MARV entry inh 11µM*.
[O-][n+]1ccccc1SSc1cccc[n+]1[O-] was read as Lassa entry 4µM* and MARV entry inh 6.3µM*.
`COCCC(=O)NCC1Cc2cc(Cl)cc(-c3ccc4[nH]ccc4c3)c2O1` (stereo unspecified) gave Lassa entry 7.1µM* and MARV entry inh 7.1µM*.
`O=S(=O)(NCCc1ccc(F)cc1)c1ccccc1Br` gave Lassa entry -12% and MARV entry inh 17%.
Screening CCCCCC(=O)N1C[C@H](O)[C@@H](n2cc(COC(=O)c3ccccc3)nn2)C[C@H]1c1ccc(OC)cc1 returned Lassa entry -29% and MARV entry inh inconclusive.
CCOc1ccc2c(-c3ccnc(Nc4cc(OC)cc(C(F)(F)F)c4)n3)cnn2n1 was read as MARV entry inh 6.3µM*.
Screening COC(=O)CC=C1c2ccccc2[C@@H](OC)[C@@H]1C returned Lassa entry 38%[8.59 µM] and MARV entry inh 16%[8.59 µM].
CCN1C(=NCCc2ccccn2)NC(c2cccs2)C(C(=O)OC)=C1C (stereo unspecified) was read as Lassa entry 0%[8.59 µM] and MARV entry inh inconclusive.
Screening COc1cc2c(cc1O)C[C@H]1c3c(cc(O)c(OC)c3-2)CCN1C returned Lassa entry 15%[17.8 µM] and MARV entry inh 20%[17.8 µM].
For CN[C@@]1(c2ccccc2Cl)CCCCC1=O the results were Lassa entry -13% and MARV entry inh -13%.
For COCCN1C(=NCC(C)C)NC(c2ccccc2)C(C(=O)OC)=C1C (stereo unspecified) the results were MARV entry inh 29%[8.59 µM].
Screening CCCCC/C=C\C/C=C\C/C=C\C/C=C\CCCC(=O)NCc1ccc(O)c(OC)c1 returned Lassa entry 7.9µM* and MARV entry inh inconclusive.
Screening CC(=O)[C@]12C[C@@H]3CCCN(C(=O)N[C@@H]1c1ccccc1)[C@@H]32 returned Lassa entry -7%[8.59 µM] and MARV entry inh 0%[8.59 µM].
Screening CC(=O)OC1CC2C(C)(C)C=CC(=O)[C@@]2(C)C2CC[C@@]3(C)C(c4ccoc4)OC(=O)C4OC43[C@]12C (stereo partly specified) returned Lassa entry 18% and MARV entry inh 8%.
